Screening data: PubChem BioAssay, The Scripps Research Institute Molecular Screening Center
FBW7 activator = activators of human E3 ligase FBW7. Q969H0. AlphaScreen FBW7–phospho-cyclin E peptide binding, activator screen. normalized activity (activation), % at 26.1 µM. hit rate 0.13% among 650,000. AID 1259310; in the data active means normalized activity above about 1.9%;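 further: purified mutant Fbw7 with reduced substrate affinity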
TEAD-YAP inh = TEAD-YAP interaction inhibition | HEK-TIYL cells, TEAD-Gal4/YAP UAS-luciferase luminescence | AID 1259422 | inhibition, % at 9.12 µM | hit rate 1.4% among 640,000; in the data active means inhibition above about 32%;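 further: 0% = median of test compound wells and 100% = reference inhibitor wells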
MITF primary = inhibitors of human MITF | inhibition, % at 2.6 µM | AID 1259374 | hit rate 0.91% among 650,000 | AlphaScreen MITF homodimerization, bead proximity signal; in the data active means inhibition above about 50%;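 further: 0% = vehicle wells with protein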
GPR151 ag = human GPR151 activation. activation, % at 11.2 µM. AID 1508602. hit rate 1% among 650,000. PathHunter beta-arrestin GPR151 cells, luminescence; in the data active means activation above about 4.9%;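 further: 0% = median of compound wells and 100% = cells with positive control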
Target sequence (Q8TDV0 whole entry, looked up): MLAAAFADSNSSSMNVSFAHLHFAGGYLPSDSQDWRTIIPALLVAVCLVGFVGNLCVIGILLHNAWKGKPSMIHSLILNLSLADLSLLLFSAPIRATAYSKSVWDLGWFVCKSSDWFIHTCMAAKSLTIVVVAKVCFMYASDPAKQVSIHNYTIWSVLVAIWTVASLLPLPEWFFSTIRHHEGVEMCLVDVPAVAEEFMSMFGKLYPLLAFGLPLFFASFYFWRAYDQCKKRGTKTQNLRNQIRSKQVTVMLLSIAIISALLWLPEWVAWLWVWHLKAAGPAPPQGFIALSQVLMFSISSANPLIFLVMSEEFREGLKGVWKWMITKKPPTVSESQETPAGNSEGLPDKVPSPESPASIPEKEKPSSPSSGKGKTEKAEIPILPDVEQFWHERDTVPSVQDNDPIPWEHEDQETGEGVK
MITF inh conf = confirmation of human MITF inhibitors. hit rate 16% among 4,700. shares compounds with MITF primary. AlphaScreen MITF homodimerization, biotin/His-MITF beads. inhibition, % at 2.6 µM. AID 1259372;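 active means inhibition above a cutoff derived from the DMSO control wells, cut at about 28% in these data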;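 further: 0% = MITF dimer wells with DMSO only; inhibitors lower the bead chemiluminescence by keeping MITF from dimerizing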
AS interf ctr = AlphaScreen optical interference, counter-screen | shares compounds with MITF primary | LysRS AlphaScreen counterscreen, signal interference, triplicate | inhibition, % at 2.6 µM | hit rate 7.6% among 4,700 | AID 1259376;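 active means inhibition above a cutoff derived from the DMSO control wells, cut at about 30% in these data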
An asterisk follows results filed as active; nt = no result given. An excerpt weighted towards active compounds, which were near 3.5% of everything screened.

SMILES	FBW7 activator	TEAD-YAP inh	MITF primary	GPR151 ag	MITF inh conf	AS interf ctr
COc1cc(CN2CCN(S(=O)(=O)c3ccc(F)cc3)CC2)cc(OC)c1OC	0	6	52*	2	-2	7
COc1ccc(Nc2nccn3c(-c4ccsc4)cnc23)cn1	1	-5	16	-1	nt	nt
FC(F)(F)c1ccccc1CN1CCN(C2CCCC2)CC1	0	6	64*	3	-5	-2
C=CCOc1ccccc1CNC1CCN(Cc2ccccc2)CC1	0	4	53*	-1	14	18
COC(=O)c1ccc([C@@H]2Nc3ccc(C(C)=O)cc3[C@@H]3C=CC[C@@H]32)cc1	0	-29	11	-1	nt	nt
O=C(O)CCc1nn2c3ccccc3n(CCN3CCCCC3)c2nc1=O	1	-3	16	2	nt	nt
CSCCC(NC(=O)CCN1C(=O)c2ccccc2C1=O)C(=O)O (stereo not given)	0	1	4	1	nt	nt
c1ccc(CN2CCC(NCc3c[nH]c4ccccc34)CC2)cc1	0	-3	62*	-1	12	17
Cc1ccc2nc3c(cc2c1)CN(Cc1ccc(F)cc1)C(=O)CO3	1	-1	-10	-1	nt	nt
CCCS(=O)(=O)N1CCN(Cc2cccc(OC)c2OC)CC1	0	-6	46	0	nt	nt
CCCC(=O)Nc1nc2ccccc2s1	0	-39	13	-2	nt	nt
O=C(O)c1ccc(NC2CCCCC2)c([N+](=O)[O-])c1	1	4	13	-1	nt	nt
c1ccc(CN2CCC(NCc3ccncc3)CC2)cc1	0	-1	63*	-1	8	13
COc1ccc(CCNC(=O)c2ccc3nc(NCc4cccnc4)sc3c2)cc1	0	-4	0	1	nt	nt
CC(C)(C)c1ccc(C(=O)Nc2ccc(NC(=O)c3ccc(-c4cccc([N+](=O)[O-])c4)o3)cc2)cc1	0	-10	-4	2	nt	nt
CCn1c2ccccc2c2cc(CN3CCN(Cc4cc(OC)c(OC)c(OC)c4)CC3)ccc21	1	1	61*	-1	1	2
O=S(=O)(NCc1ccsc1)c1ccc(F)c(Cl)c1	0	6	62*	-1	-8	0
Cc1cnc(CNc2cc(-c3cccnc3)nc(-c3cccnc3)n2)nc1	-1	6	78*	-1	13	26
COc1ccc(Cl)cc1NC(=O)NNS(=O)(=O)c1ccc2ccccc2c1	0	10	22	1	nt	nt
Cc1ccc(CCC(=O)Nc2ccc(C(=O)O)cc2)o1	0	-6	20	0	nt	nt
CCS(=O)(=O)N1CCN(Cc2ccc(OCc3ccccc3)c(OC)c2)CC1	0	0	51*	1	14	10
CCOC(=O)c1sc(NC(=O)c2cc(Cl)ccc2[N+](=O)[O-])nc1-c1ccccc1	0	21	5	0	nt	nt
CC(C)n1c(=O)n(CC(=O)NCc2ccco2)c2cccnc21	0	-10	-7	0	nt	nt
CC1(C)CC(=O)C2=C(C1)OC1=C(C(=O)CC(C)(C)C1)C2c1cccs1	0	1	-5	2	nt	nt
COc1ccc(CC(=O)Nc2nccs2)cc1OC	0	8	1	4	nt	nt
SMILES	FBW7 activator	TEAD-YAP inh	MITF primary	GPR151 ag	MITF inh conf	AS interf ctr
CN(C)CCN(C)Cc1ccccc1[N+](=O)[O-]	0	-2	76*	-1	10	17
O=C(CC1S/C(=N/N=C2\CSC(=O)N2)NC1=O)Nc1ccccc1 (stereo not given)	0	-2	65*	3	66*	100*
Cc1cc(OCCN2CCNCC2)cc(C)c1Cl	0	5	62*	0	0	2
CCCSc1nc(N2CCCCC2)c2c(c1C#N)CCCC2	0	-4	66*	0	-7	-5
O=C(CNCc1ccccc1F)Nc1ccccc1N1CCOCC1	0	-12	74*	-1	12	21
Cc1nc(N2CCN(Cc3ccc4c(c3)OCO4)CC2)c2c(C)c(C)sc2n1	0	15	74*	3	7	7
COc1ccc(C(=O)CN2CCN(C)CC2)cc1	0	-7	76*	0	0	4
CC(=O)c1nn(-c2ccc([N+](=O)[O-])cc2)cc1C(=O)c1cccs1	0	-1	13	-1	nt	nt
